In all, about 420,000 compounds went through this assay and about 64,000 (15%) were called active. Roughly 27% stayed inconclusive and do not appear here. These entries were drawn from the full list. A call without a number means that no potency is given here. Unmarked numbers belong to inactive results. Calls come from the whole dose curve; as a rule, active = well fitted inhibition curve with a large enough effect; inconclusive = small, poorly fitted or top-dose-only effect; inactive = flat fitted curve, though single readings scatter.
Test: qHTS for Inhibitors of human tyrosyl-DNA phosphodiesterase 1 (TDP1): qHTS in cells in absence of CPT; note: nearly all actives have a fitted effect of over 55% in size
Details: DT40 Tdp1-/- hTDP1 cells, no CPT, ATP luminescence, 48 h; activity change, negative = growth inhibition: at 46.2 µM (top of the series)
Outline: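 A cellular qHTS used chicken DT40 cells lacking endogenous Tdp1 but carrying stably transfected human TDP1. Compounds were applied without camptothecin, and cell growth kinetics were judged by ATP-dependent luminescence after ≥48 hr.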
Potency is the fitted concentration of half-maximal effect.

Row | SMILES | Potency | activity change, negative = growth inhibition
1 | COc1ccc(NC(=O)CSc2nc3ccccc3c(=O)n2C)cc1 | 10.3 µM (active) | –
2 | COc1ccc(-n2cnc3cc(C(=O)NC4CCCC4)ccc32)cc1 | inactive | –
3 | Cn1c(Cc2cccs2)nnc1SCC(=O)Nc1ccccc1 | inactive | –
4 | O=C(Nc1nc2ccc([N+](=O)[O-])cc2s1)c1ccncc1 | inactive | –
5 | CCC1CCCCN1CCNC(=O)c1[nH]c(C)c(C(C)=O)c1C (stereo not given) | inactive | –
6 | COCCN(C(=S)Nc1ccccc1OC)C1CCN(C(C)C)CC1 | inactive | –
7 | Cc1cc(C)cc(NC(=O)N(C)Cc2ccccc2)c1 | inactive | –
8 | COc1cccc(N2C(=O)CN(Cc3ccccc3)C2=S)c1 | inactive | –
9 | CCOc1ccc(NC(=O)CC2NCCNC2=O)cc1 (stereo not given) | inactive | –
10 | O=C(NCc1nnnn1-c1ccc(Cl)cc1)c1ccc2c(c1)OCO2 | inactive | –
11 | COc1ccc(CCNC(=O)COC(=O)C2CCCCC2)cc1 | inactive | –
12 | CC(=O)Nc1ccccc1-c1nc(CNC(=O)c2ccc(Cl)cc2)c(C)o1 | inactive | –
13 | Cc1ccc(S(=O)(=O)c2cc3c(=O)n4cccc(C)c4nc3n(CCc3ccccc3)c2=N)cc1C | inactive | –
14 | O=C1CCC(=O)N1CCC(=O)N(C(=O)NC1CCCCC1)C1CCCCC1 | inactive | –
15 | O=C(c1cccc([N+](=O)[O-])c1)N1CCN(C(=O)c2ccco2)CC1 | inactive | –
16 | CCCOc1cccc(C(=O)NCCCNC(=O)c2cccnc2)c1 | inactive | –
17 | Cc1cc(=O)oc2ccc(OCC(=O)O)cc12 | inactive | –
18 | COc1cccc(-c2cc(NCCc3c[nH]c4ccc(OC)cc34)ncn2)c1 | 23.1 µM (active) | –
19 | CCOc1ccc(-n2c(SC(C)C(=O)OC)nc3c(c2=O)SCC3)cc1 (stereo not given) | inactive | –
20 | CC(=O)Nc1ccc(/C=N/Nc2ccc(C(=O)c3c(C)cc4ccccn34)cc2[N+](=O)[O-])cc1 | 11.6 µM (active) | –
21 | Cc1ccc(N(CC(=O)Nc2cc(C)cc(C)c2)S(=O)(=O)c2cccc3nonc23)cc1 | inactive | –
22 | COc1cccc(CNCCc2c[nH]c3ccccc23)c1OCc1ccccc1F | 20.6 µM (active) | –
23 | COc1ccc(C(=O)c2c(C)c(CCC#N)n3ccccc23)c(OC)c1 | 20.6 µM (active) | –
24 | CCCCOc1ccc(CN2C(=O)C(=O)c3cc(Br)cc(C)c32)cc1OC | 1.16 µM (active) | –
25 | O=C1CCCc2c1[nH]c1ccc(Br)cc21 | inactive | –

Row | SMILES | Potency | activity change, negative = growth inhibition
26 | O=C(O)c1ccc(/C=C2\SC(=S)N(NC(=O)c3ccc(Br)cc3)C2=O)cc1 | inactive | –
27 | COc1ccccc1C1=CC(=O)CCC1 | inactive | –
28 | CC(=O)Nc1ccc(NC(=O)[C@@H](NC(=O)c2cccc(C)c2)C(C)C)cc1 | inactive | –
29 | COCCNC(=O)c1cc(-c2cccc(Cl)c2)on1 | inactive | –
30 | CCOC(=O)CC1C(=O)NCCN1c1nc2c(C)cccn2c(=O)c1/C=C1\SC(=S)N(C(C)CC)C1=O (stereo not given) | 18.4 µM (active) | –
31 | CCOC(=O)c1cc2n(c1C)-c1ccccc1C2=O | inactive | –
32 | OC(COc1ccc2ccccc2c1)CN1CCOCC1 (stereo not given) | inactive | –
33 | O=C(CCc1ccccc1)NCc1cccnc1 | inactive | –
34 | O=c1[nH]c(=O)c2nc3ccccc3nc2[nH]1 | inactive | –
35 | CCN(CC)Cc1c(C(=O)N/N=C/c2cccc(OCc3ccc(F)cc3)c2)nnn1-c1nonc1N | inactive | –
36 | CCOc1ccc2[nH]c(=O)c(CN(CCCO)S(=O)(=O)c3ccc(F)cc3)cc2c1 | 16.4 µM (active) | –
37 | CCN(CC)S(=O)(=O)c1ccc(Cl)c(C(=O)NCCN2CCOCC2)c1 | inactive | –
38 | COc1ccc(CCNC(=O)CSc2nnc(-c3cccc(F)c3)o2)cc1OC | inactive | –
39 | COc1ccc(S(=O)(=O)N2CCN(C)CC2)c(C)c1 | inactive | –
40 | CC1CCCC(NC(=O)c2cc(S(=O)(=O)N3CCCCC3)ccc2Cl)C1C (stereo not given) | 25.9 µM (active) | –
41 | CN(C)c1nc(=Nc2cccc(Cl)c2)ss1 | 0.206 µM (active) | –
42 | CCc1nn(-c2cc(Oc3cccc4ccccc34)nc(-c3ccccc3)n2)c(N)c1C#N | 16.4 µM (active) | –
43 | CC(Sc1nncn1C)C(=O)Nc1cc(C(F)(F)F)ccc1N1CCOCC1 (stereo not given) | inactive | –
44 | O=C(C1CCN(CC2CCCCC2)CC1)N1CCCC1 | inactive | –
45 | Cc1ccccc1NC(=O)COc1cccc2c1CCNC2=O | inactive | –
46 | CCOc1ccc(S(=O)(=O)Nc2ccc(OC)nc2)cc1 | 23.1 µM (active) | –
47 | CCc1ccc(NC(=O)Cn2nc(C)c([N+](=O)[O-])c2C)cc1 | inactive | –
48 | O=C(COC(=O)c1c2c(nc3ccccc13)/C(=C\c1cccs1)CCC2)Nc1ccccc1Cl | 13 µM (active) | –
49 | O=C(NCc1ccccc1)[C@@H]1CSC2c3ccccc3C(=O)N21 (stereo not given in full) | inactive | –
50 | NC(=O)c1ccsc1NC(=O)COC(=O)Cc1n[nH]c(=O)c2ccccc12 | inactive | –

Row | SMILES | Potency | activity change, negative = growth inhibition
51 | CC(=O)c1cccc(NC(=S)N2CCN(S(C)(=O)=O)CC2)c1 | inactive | –
52 | C/C(=N\NC(=O)Cc1ccccc1[N+](=O)[O-])c1cccnc1 | inactive | –
53 | CCCn1c(N)c(C(=O)CSc2nnc(-c3cccnc3)n2-c2ccc(C)cc2C)c(=O)[nH]c1=O | inactive | –
54 | Cc1ccc(SCC2=NNC(=O)C2)cc1 | inactive | –
55 | O=C(O)c1ccc(NS(=O)(=O)c2cccc3nsnc23)cc1 | inactive | –
56 | CNc1ccc([N+](=O)[O-])cc1C(=O)O | inactive | –
57 | COc1ccc(NC(=O)CN(C)C(=O)c2ccc(COc3ccccc3)o2)cc1 | inactive | –
58 | CC(N)(C(=O)O)c1ccc(-c2nn[nH]n2)cc1 (stereo not given) | inactive | –
59 | COc1ccc(CN(C)C(=O)c2cc(-c3ccc(C)cc3C)nc3ccccc23)c(OC)c1OC | 11.6 µM (active) | –
60 | Cc1ccc2c(c1)N(CCCC(=O)NCc1cccnc1)C(=O)CO2 | inactive | –
61 | Cc1ccc(OCC(=O)OC(C)CN(C)Cc2ccccc2)cc1 (stereo not given) | inactive | –
62 | CS(=O)(=O)N(CC(=O)N1CCN(Cc2ccccc2)CC1)c1ccc2c(c1)OCCO2 | inactive | –
63 | CN(C)c1ccc(/C=C/c2sc3ccccc3[n+]2C)cc1 | 0.141 µM (active) | –
64 | Cc1ccccc1OCc1nc2c3cnn(-c4ccccc4F)c3ncn2n1 | inactive | –
65 | COC(=O)c1ccc2ccccc2c1OC1OC(CO)C(O)C(O)C1NC(C)=O (stereo not given) | inactive | –
66 | Cc1ccc(NC(=O)c2nc[nH]c2C(=O)N2CCCCC2)c(C(=O)c2ccccc2)c1 | inactive | –
67 | CCCCNC(=O)CCn1c(=O)c2ccccc2n(Cc2cc(C)ccc2C)c1=O | inactive | –
68 | COc1ccc2sc(-c3ccc(N(C)C)cc3)c(C#CCO)c2c1 | 18.4 µM (active) | –
69 | COc1ccc(CNC(=O)C(=O)N2CCC3(CC2)OCCN3S(=O)(=O)c2ccc(C)cc2)cc1 | inactive | –
70 | COC(C)C(C(=O)OCC1=CCN2CC[C@H](O)[C@@H]12)C(C)C (stereo not given in full) | – | -18.8% [at 9.04 µM]
71 | CCOc1ccccc1C(=O)NCCCn1ccnc1 | inactive | –
72 | O=C(c1cccc(Cl)c1)N1CCN(CCc2ccncc2)CC1 | inactive | –
73 | CCOC(=O)[C@]12CCCC=C1N(Cc1cccc3ccccc13)C(=O)[C@H](CC(=O)NCC13CC4CC(CC(C4)C1)C3)C2 | 23.1 µM (active) | –
74 | CN(c1ccccc1)S(=O)(=O)c1ccc(Cl)c(C(=O)NCCc2c[nH]c3ccccc23)c1 | 8.2 µM (active) | –
75 | CCCCN(C)CCCNC(=O)CN1N=C(c2ccc(OC)cc2)CCC1=O | inactive | –

Row | SMILES | Potency | activity change, negative = growth inhibition
76 | CCOC(=O)C1=C(CN2CCc3ccccc32)NC(=O)NC1c1cc(C)ccc1C (stereo not given) | 12.6 µM (active) | –
77 | Cc1n[nH]c(=O)n1-c1ccc(C(C)C)cc1 | inactive | –
78 | CN1CCN(c2ncncc2-c2ccc(C(=O)N(C)C)cc2)CC1 | inactive | –
79 | O=C(Cc1ncc(C(F)(F)F)cc1Cl)Nc1cccc(Br)c1 | inactive | –
80 | CCOC(=O)N1CCN(S(=O)(=O)c2ccc(OC)cc2)CC1 | inactive | –
81 | C/C=C(\C)C(=O)O[C@H]1CC(C)=C2C(=O)C=C(C)C2[C@@H]2OC(=O)[C@@](C)(OC(=O)C=C(C)C)C21 (stereo not given in full) | – | 5.36% [at 9.04 µM]
82 | O=C(Cc1ccc(Cl)cc1)c1ccccc1 | inactive | –
83 | CC(=O)N1c2ccccc2CC1C(=O)N1CCN(c2ccc(F)cc2)CC1 (stereo not given) | inactive | –
84 | Cc1cc(C(=O)NC2CC(C)(C)Cc3c2cnn3-c2ccccc2)n[nH]1 (stereo not given) | inactive | –
85 | CC1=C2C(=O)OC(c3ccoc3)C2(C)CCC1 (stereo not given) | inactive | –
86 | CCSc1nnc(SCC(=O)NNC(=O)c2ccccc2F)s1 | inactive | –
87 | CC(C)(C)c1ccc(C(=O)NCC(=O)OCN2C(=O)c3ccccc3C2=O)cc1 | inactive | –
88 | O=C(COC(=O)c1ccccc1Br)Nc1nnc(-c2ccccc2)o1 | inactive | –
89 | Cc1cc(=O)[nH]c(=S)[nH]1 | inactive | –
90 | O=C(Cn1nc([N+](=O)[O-])nc1Br)NC1CCCCC1 | inactive | –
91 | COc1ccc(NC(=S)NC2CCS(=O)(=O)C2)cc1 (stereo not given) | inactive | –
92 | CC(C)(C)CC(C)(C)NCC(O)COCCOc1ccc(Br)cc1 (stereo not given) | 2.31 µM (active) | –
93 | CN(CC(=O)Nc1ccc(Cl)cc1)C(=O)CNC(=O)c1ccc2ccccc2c1 | inactive | –
94 | O=S(=O)(c1ccc(NC(=S)NN=C(C2CC2)C2CC2)cc1)N1CCOCC1 | inactive | –
95 | Brc1ccc(-c2nnc(-c3ccccc3)o2)o1 | inactive | –
96 | Cc1ccc(Sc2cc(C(=O)c3ccccc3C(=O)O)ccc2[N+](=O)[O-])cc1 | inactive | –
97 | COC(=O)C1=C[C@@H](C(=O)OC)[C@@H]2C3=C(C(=O)[C@]2(C)NC(=O)c2ccccc2)[C@H](C)n2c(=O)n(C)c(=O)n2[C@@H]3C1 | inactive | –
98 | Cc1ccccc1CSc1nc(-c2ccccc2)nc2c1Cc1c(CO)cnc(C)c1O2 | inactive | –
99 | COC(=O)c1cn(-c2ccccc2)nc1-c1cccnc1 | inactive | –
100 | C=CCNC(=S)N/N=C/c1ccc(C)s1 | 7.31 µM (active) | –

Reference: PubChem BioAssay AID686978 (National Center for Advancing Translational Sciences (NCATS), 2013)
